# What was measured:
# Format in all cases: functional
# Plasmodium falciparum [1] = test: GSK_TCMDC: Inhibition of Plasmodium falciparum 3D7 in whole red blood cells, using parasite LDH activity as an index of growth. Test compounds present at 2uM
# Plasmodium falciparum [2] = test: GSK_TCMDC: Inhibition of Plasmodium falciparum Dd2 in whole red blood cells, using parasite LDH activity as an index of growth. Test compounds present at 2uM
# HepG2 = test: GSK_TCMDC: Percent inhibition of human HepG2 cell line. Test compounds present at 10uM.
Compound,Inhibition (Plasmodium falciparum [1]) [%],Inhibition (Plasmodium falciparum [2]) [%],Inhibition (HepG2) [%]
Cc1ccc(NC(=O)c2cccc(N3CCN(c4ccncc4)CC3)c2)cc1F.O=C(O)C(F)(F)F,100,72,43
CN(C)CC1c2[nH]c3ccccc3c2CCN1C(=O)Nc1ccc(Cl)c(Cl)c1.Cl (configuration not stated),90,32,99
CNC(=O)c1ccccc1Nc1nc(Nc2ccc(N3CCOCC3)cc2)ncc1Cl.Cl,97,97,75
COc1ccc(NC(=O)CCNc2cc(C)nc(NCCc3ccccc3)n2)cc1.O=C(O)C(F)(F)F,85,0,3
O=C(NCCCCCN1CCC(c2c[nH]c3ccccc23)CC1)c1ccc(Cl)c(Cl)c1,85,10,48
O=C(Nc1ccc(N2CCCCC2)c(Cl)c1)c1ccco1,96,95,0
COC[C@H]1CCCN1Cc1ccc(-c2ccc(-c3nc4ccccc4[nH]3)s2)cc1,95,58,18
Cl.c1cc(COc2ccc(C3=NCCN3)cc2)nc(COc2ccc(C3=NCCN3)cc2)c1,100,98,8
CCCC(CNCc1cccc(OC(F)(F)C(F)F)c1)CNc1cc(=O)c2ccccc2[nH]1 (configuration not stated),100,94,0
COc1ccc(CCc2ccc(-c3c(C)[nH]c(C)c(Cl)c3=O)cc2)cc1,98,97,0
COc1cc(Cn2ccc3c4c(N)nc(N)nc4ccc32)cc(OC)c1OC,94,97,66
COc1ccc2c(C)cc(NCCCN(C)C)nc2c1.O=C(O)C(=O)O,95,19,10
CCCCCC(=O)N1CCOC(CCN2CCC(c3ccccc3)CC2)(c2ccc(Cl)c(Cl)c2)C1 (configuration not stated),89,51,17
Cc1cc(C(=O)Nc2ccc3c(c2)CCN3C2CCN(Cc3ccc(F)cc3Cl)C2)no1 (configuration not stated),95,96,7
Cl.Clc1ccc(CCNCCCCCCNCCc2ccc3c(c2)OCO3)cc1,91,11,23
CNC(=O)/C=C/c1cc(NC(=O)Nc2ccnc3c(Br)cccc23)ccc1OC,95,68,12
CC(C)c1ccc(CN2CCCCC(NC(=O)c3cc(-c4ccccc4Cl)cs3)C2)cc1.O=C(O)C(F)(F)F (configuration not stated),100,64,8
Fc1ccc2[nH]cc(CCNCc3ccc(-c4cccc(-c5nc6ccccc6[nH]5)c4)cc3)c2c1.O=C(O)C(F)(F)F,100,99,69
Cc1cc(C)c(NC(=O)NC2CCN(CCCCCNC(=O)/C=C/c3ccc(Cl)c(Cl)c3)C2)c(C)c1 (configuration not stated),99,48,23
N#Cc1ccc(N(CCOC(=O)c2ccccc2)Cc2ccccc2C(F)(F)F)cc1C(F)(F)F,92,67,6
CN1CCN(CCc2ccc(N/C=C3\C(=O)Nc4ccc5ncccc5c43)cc2)CC1.Cl,100,98,51
Cl.Nc1c(I)cc(C(=O)Nc2ccc3nc4c(c(N)c3c2)CCCC4)cc1I,100,99,40
COc1ccc2nccc([C@@H](O)CN3CCC(NC(=O)C(c4cc5ccccc5o4)N4CCN(C(c5ccccc5)c5ccccc5)CC4)CC3)c2c1 (some centres not stated),100,100,18
CC(=O)c1cccc2cc(C(=O)NC3CCC(CCN4CCc5ccc(C#N)cc5C4)CC3)[nH]c12.Cl (configuration not stated),100,17,12
Cc1cc(N(C)C)nc(Nc2ccc(NC(=O)Nc3ccccc3)cc2)n1,100,100,10
COc1nc(Nc2cccc(C)c2)nc(OC)n1,94,0,46
COc1ccc(NC(=O)Nc2cccc(-c3ccc(-c4nc5cccc(C)c5[nH]4)s3)c2)cc1,100,32,23
Cc1cc2nc(-c3cc(-c4cccc(NS(C)(=O)=O)c4)cnc3N)[nH]c2cc1C,100,32,43
Clc1ccc(-c2csc3ncnc(Cl)c23)cc1,94,95,0
